# Results filed as inconclusive are left out. A call without a number means that no potency is given here. Activity calls are given as the source filed them. Calls come from the whole dose curve; as a rule, active = well fitted curve in the direction sought with a large enough effect in the repeat runs; inconclusive = weak or mixed curves; inactive = no such curve, though single readings can be large; an effect the other way counts as inactive or inconclusive.
# Assay: qHTS assay to identify small molecule antagonists of the retinoic acid receptor (RAR) signaling pathway (AID 1159552; note: nearly all actives have a fitted effect of over 50% in size)
# Settings: C3RL4 RARE luciferase reporter, retinol-stimulated, 6 h; series mostly up to 92.4 µM
# Outline: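 Readout: luciferase luminescence, 30 min post-reagent at RT. Setup: C3RL4 RARE reporter cells, compounds plus retinol 1 uM final, 6 hr incubation at 37 C and 5% CO2.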
row,SMILES,Potency
1,COc1cc(N)c(Cl)cc1C(=O)NC1CCN(Cc2ccccc2)CC1,inactive
2,CC1=C(O)C(=O)OC1C (stereo unspecified),inactive
3,CCOC(=O)c1cc(=O)c2c(OCC(COc3cccc4oc(C(=O)OCC)cc(=O)c34)OC(=O)[C@@H](N)CCCCN)cccc2o1,inactive
4,CN(C)CCOc1ccccc1Cc1ccccc1,inactive
5,CCC(=O)Nc1ccc(O)cc1,inactive
6,CCCCC1CCC(=O)O1 (stereo unspecified),inactive
7,O=C1C=CC(=O)O1,inactive
8,Cc1cc2c(s1)Nc1ccccc1N=C2N1CCN(C)CC1,inactive
9,CCCCC(=O)O[C@]1(C(=O)CO)[C@H](C)C[C@H]2[C@@H]3CCC4=CC(=O)C=C[C@]4(C)[C@@]3(F)[C@@H](O)C[C@@]21C,inactive
10,CC(=O)Nc1ccc(C)c(Cl)c1,inactive
11,O=C(Cl)c1cccc([N+](=O)[O-])c1,inactive
12,O=C(O)c1cccc(Cl)c1Cl,inactive
13,CC(C)C(=O)OCC(C)(C)C(O)C(C)C (stereo unspecified),inactive
14,CC(C)C[C@H](NC(=O)OCC1c2ccccc2-c2ccccc21)C(=O)O,inactive
15,CCCC(CCC)(C(=O)OCC)C(=O)OCC,inactive
16,C=CCc1cc(OC)c(O)c(C(=O)NCCO)c1,inactive

# Assay: qHTS assay to identify small molecule agonists of the retinoic acid receptor (RAR) signaling pathway (AID 1159553); note: potency is the fitted concentration of half-maximal effect
# Settings: C3RL4 RARE luciferase reporter, agonist, 6 h; series mostly up to 73.3 µM
# Outline: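 Luminescence from a RARE-driven luciferase reporter in C3RL4 cells served as the read-out, measured after 30 min with detection reagent at room temperature. Compounds in DMSO were applied for 6 hr at 37 C following overnight seeding.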
row,SMILES,Potency
1,CN(CC1(C)CCCO1)S(=O)(=O)c1ccc(Cl)c(S(N)(=O)=O)c1 (stereo unspecified),inactive
2,COc1cc(N)c(Cl)cc1C(=O)NC1CCN(Cc2ccccc2)CC1,inactive
3,NC(=O)NS(=O)(=O)c1ccc(Cl)cc1,inactive
4,CN1CCN(c2c(F)cc3c(=O)c(C(=O)O)cn4c3c2SCC4)CC1,inactive
5,CC1=C(O)C(=O)OC1C (stereo unspecified),inactive
6,CCOC(=O)c1cc(=O)c2c(OCC(COc3cccc4oc(C(=O)OCC)cc(=O)c34)OC(=O)[C@@H](N)CCCCN)cccc2o1,inactive
7,CN(C)CCOc1ccccc1Cc1ccccc1,inactive
8,CCC(=O)Nc1ccc(O)cc1,inactive
9,CCCCC1CCC(=O)O1 (stereo unspecified),inactive
10,O=C1C=CC(=O)O1,inactive
11,Cc1cc2c(s1)Nc1ccccc1N=C2N1CCN(C)CC1,inactive
12,CCOC(=O)[C@H](CCc1ccccc1)N[C@@H](C)C(=O)N1Cc2cc(OC)c(OC)cc2C[C@H]1C(=O)O,inactive
13,CCCCCCCCOC(=O)CCCCCCCCC(=O)OCCCCCCCC,inactive
14,O=C1CCC(C2CCCCC2)CC1,inactive
15,CC/C=C\CCOC(=O)CCCCC,inactive
16,O=CCCc1ccccc1,inactive

row,SMILES,Potency
1,CCCCC(=O)O[C@]1(C(=O)CO)[C@H](C)C[C@H]2[C@@H]3CCC4=CC(=O)C=C[C@]4(C)[C@@]3(F)[C@@H](O)C[C@@]21C,inactive
2,CC(=O)Nc1ccc(C)c(Cl)c1,inactive
3,c1ccc(CN(CC2=NCCN2)c2ccccc2)cc1,inactive
4,C=Cc1ccccc1,inactive
5,O=C1CCN(c2ccccc2)N1,inactive
6,OCC(CBr)(CBr)CBr,inactive
7,CN1C(=O)CC(c2ccccc2)C1=O (stereo unspecified),inactive
8,O=C(Cl)c1cccc([N+](=O)[O-])c1,inactive
9,O=C(O)c1cccc(Cl)c1Cl,inactive
10,CC(C)C(=O)OCC(C)(C)C(O)C(C)C (stereo unspecified),inactive
11,Cc1onc(-c2ccccc2)c1C(=O)Cl,inactive
12,CCC/C=C/CO,inactive
13,CC(C)C[C@H](NC(=O)OCC1c2ccccc2-c2ccccc21)C(=O)O,1720 nM (active)
14,NCCC(O)(P(=O)(O)O)P(=O)(O)O,inactive
15,CCCC(CCC)(C(=O)OCC)C(=O)OCC,inactive
16,C=CCc1cc(OC)c(O)c(C(=O)NCCO)c1,inactive

# Assay: qHTS assay to identify small molecule antagonists of the estrogen related receptor (ERR) signaling pathway - cell viability counter screen (AID 1224818);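 note: viability measured after 17.5 h of compound exposure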
# Settings: ERR reporter cell line viability counter screen; series mostly up to 46.1 µM
# Outline: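 Multiplexed counter screen to separate cytotoxic compounds from true ERR modulators. ERR cells received DMSO-dissolved compounds after a 6 h pre-incubation, were exposed 17.5 h at 37 C, then assayed with CellTiter-Fluor fluorescence.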
row,SMILES,outcome
1,NC1=NCC2c3ccccc3Cc3ccccc3N12 (stereo unspecified),inactive
2,CC(=O)Oc1cc(C(C)C)c(OCCN(C)C)cc1C,inactive
3,CNCCC(Oc1ccccc1OC)c1ccccc1 (stereo unspecified),inactive

# Source: PubChem BioAssay (Tox21)
